# Source: ChEMBL document CHEMBL1961873, “Compounds: GSK PKIS; Assays: Nanosyn kinase panel” (2012)
# Target: T1, Non-receptor tyrosine-protein kinase TNK1 (Homo sapiens) (UniProt Q13470)
# T1 sequence (whole entry): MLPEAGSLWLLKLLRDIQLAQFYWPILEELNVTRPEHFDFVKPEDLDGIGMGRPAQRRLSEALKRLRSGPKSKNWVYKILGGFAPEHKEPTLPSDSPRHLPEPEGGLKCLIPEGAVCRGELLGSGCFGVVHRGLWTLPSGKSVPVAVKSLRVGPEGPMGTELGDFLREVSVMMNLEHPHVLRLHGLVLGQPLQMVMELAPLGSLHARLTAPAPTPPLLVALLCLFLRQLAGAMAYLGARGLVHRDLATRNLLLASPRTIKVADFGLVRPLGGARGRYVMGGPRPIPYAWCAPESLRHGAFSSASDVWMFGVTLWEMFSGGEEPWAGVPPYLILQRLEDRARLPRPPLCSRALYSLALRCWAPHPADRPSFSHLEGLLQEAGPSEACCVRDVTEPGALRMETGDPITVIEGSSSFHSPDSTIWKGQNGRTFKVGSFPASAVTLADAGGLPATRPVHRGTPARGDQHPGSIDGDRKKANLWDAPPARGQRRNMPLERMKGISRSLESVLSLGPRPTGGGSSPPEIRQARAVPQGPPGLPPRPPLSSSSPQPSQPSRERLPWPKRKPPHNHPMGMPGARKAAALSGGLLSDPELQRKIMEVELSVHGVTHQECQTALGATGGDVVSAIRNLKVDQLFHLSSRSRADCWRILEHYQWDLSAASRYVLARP
# Conditions: at 0.1 µM
row,Compound,inhibition
1,CC(C)=Cc1cccc2c1/C(=N/Nc1ccc(S(N)(=O)=O)cc1)C(=O)N2,9.88%
2,COC(=O)Nc1nc2cc(Oc3cccc(NC(=O)Nc4cc(C(F)(F)F)ccc4F)c3)ccc2[nH]1,-0.45%
3,Nc1ncnc2occ(-c3ccc(NC(=O)Nc4cc(C(F)(F)F)cc(C(F)(F)F)c4)cc3)c12,4.85%
4,CCn1c(-c2nonc2N)nc2cncc(C(=O)N3CCNCC3)c21,3.89%
5,NC(=O)c1ccc(-c2nc(-c3ccccn3)c(-c3ccc4c(c3)OCO4)[nH]2)cc1,1.36%
6,CCn1c(-c2nonc2N)nc2c(C#CC(C)(C)O)nc(CN3CCCC3)cc21,-0.12%
7,NCc1ccc(-c2nc(-c3ccc(Cl)c(O)c3)c(-c3ccncc3)[nH]2)cc1,-1.81%
8,N#Cc1c(NC(=O)c2cccc3ccccc23)sc2c1CCCC2,1.31%
9,Cc1cc(O)cc(C)c1/C=C/c1cncc(-c2nn[nH]n2)c1,35.1%
10,Cc1cccc(-c2n[nH]cc2-c2ccc3ncccc3n2)n1,-0.63%
11,O=C1NC(=O)C(N2CCc3ccccc32)=C1c1ccc(Cl)cc1,4.03%
12,CCn1c(-c2nonc2N)nc2ccncc21,3.44%
13,Cc1nnc(-c2ccc(C)c(-c3ccc(C(=O)Nc4cccc(C#N)c4)cc3)c2)o1,-0.4%
14,COc1ccc(-c2nn3ncccc3c2-c2ccnc(Nc3ccc(Cl)c(C(F)(F)F)c3)n2)cc1,0.89%
15,CS(=O)(=O)CCNCc1ccc(-c2ccc3ncnc(Nc4ccc(OCc5ccccc5)c(Cl)c4)c3c2)o1,2.4%
16,O=C1NC(=O)C(c2ccc(Cl)cc2)=C1Nc1ccc(Cl)c(C(=O)O)c1,-3.22%
17,CCc1cccc(NC(=O)Nc2ccc(Oc3ccc4nc(NC(=O)OC)[nH]c4c3)cc2)c1,3.34%

row,Compound,inhibition
1,Nc1ncnc2occ(-c3ccc(NC(=O)Nc4cccc(C(F)(F)F)c4)cc3)c12,7.73%
2,CCn1c(-c2nonc2N)nc2c(C#CC(C)(C)O)nc(OC[C@@H](N)c3ccccc3)cc21,-2.6%
3,Cc1ccc(NC(=O)c2ccnc(N3CCCC3)c2)cc1-c1ccc(C(=O)NCC2CC2)cc1,2.43%
4,CCn1c(-c2nonc2N)nc2cncc(C(=O)N3CC[C@H](N)C3)c21,2.94%
5,Cn1cc(C=C2C(=O)Nc3cccnc32)c2ccccc21,4.27%
6,CN(C)c1cc2c(Nc3ccc4nc(Cc5ccccc5)[nH]c4c3)ncnc2cn1,6.39%
7,O=C1NC(=O)C(c2ccccc2Cl)=C1Nc1cccc(O)c1,3.82%
8,CC(=O)Nc1cccc(C#Cc2cncnc2Nc2ccc(OCc3cccc(F)c3)c(Cl)c2)n1,-0.47%
9,COc1ccccc1Nc1ncc(-c2ccccc2)o1,3.82%
10,CCn1c(-c2nonc2N)nc2c(N3CCCC3)nccc21,-3.68%
11,COc1ccc(-c2coc3ncnc(N)c23)cc1,0.94%
12,O=C1NC(=O)C(c2cccc(Cl)c2)=C1Nc1ccc(O)c(Cl)c1,0.52%
13,CS(=O)(=O)CCNCc1nc(-c2ccc3ncnc(Nc4ccc(F)c(Cl)c4)c3c2)cs1,4.58%
14,COc1cc2c(cc1Nc1nc(N3CCc4ccccc43)c3cc[nH]c3n1)N(C(=O)CN(C)C)CC2,1.17%
15,O=C1Nc2ccc(C(=O)c3ccco3)cc2C1=Cc1cc(Cl)c(O)c(Cl)c1,38.9%
16,CCCN1CCC=C(c2ccc(Nc3nc(Nc4ccccc4C(N)=O)c4cc[nH]c4n3)c(C)c2)C1,26.4%
17,COc1cccc(-n2ncc3c(N/N=C/c4cccc(F)c4)ncnc32)c1,2.13%

# Target: T1, Non-receptor tyrosine-protein kinase TNK1 (Homo sapiens)
# Conditions: at 1 µM
row,Compound,inhibition
1,CC(C)=Cc1cccc2c1/C(=N/Nc1ccc(S(N)(=O)=O)cc1)C(=O)N2,65.6%
2,COC(=O)Nc1nc2cc(Oc3cccc(NC(=O)Nc4cc(C(F)(F)F)ccc4F)c3)ccc2[nH]1,-3.58%
3,Nc1ncnc2occ(-c3ccc(NC(=O)Nc4cc(C(F)(F)F)cc(C(F)(F)F)c4)cc3)c12,33.8%
4,CCn1c(-c2nonc2N)nc2cncc(C(=O)N3CCNCC3)c21,5.69%
5,NC(=O)c1ccc(-c2nc(-c3ccccn3)c(-c3ccc4c(c3)OCO4)[nH]2)cc1,-0.98%
6,CCn1c(-c2nonc2N)nc2c(C#CC(C)(C)O)nc(CN3CCCC3)cc21,-4.05%
7,NCc1ccc(-c2nc(-c3ccc(Cl)c(O)c3)c(-c3ccncc3)[nH]2)cc1,1.42%
8,N#Cc1c(NC(=O)c2cccc3ccccc23)sc2c1CCCC2,-2.02%
9,Cc1cc(O)cc(C)c1/C=C/c1cncc(-c2nn[nH]n2)c1,84.2%
10,Cc1cccc(-c2n[nH]cc2-c2ccc3ncccc3n2)n1,0.33%
11,O=C1NC(=O)C(N2CCc3ccccc32)=C1c1ccc(Cl)cc1,-0.43%
12,CCn1c(-c2nonc2N)nc2ccncc21,-5.95%
13,Cc1nnc(-c2ccc(C)c(-c3ccc(C(=O)Nc4cccc(C#N)c4)cc3)c2)o1,5.43%
14,COc1ccc(-c2nn3ncccc3c2-c2ccnc(Nc3ccc(Cl)c(C(F)(F)F)c3)n2)cc1,13.3%
15,CS(=O)(=O)CCNCc1ccc(-c2ccc3ncnc(Nc4ccc(OCc5ccccc5)c(Cl)c4)c3c2)o1,11.3%
16,O=C1NC(=O)C(c2ccc(Cl)cc2)=C1Nc1ccc(Cl)c(C(=O)O)c1,0.53%
17,CCc1cccc(NC(=O)Nc2ccc(Oc3ccc4nc(NC(=O)OC)[nH]c4c3)cc2)c1,13.8%

row,Compound,inhibition
1,Nc1ncnc2occ(-c3ccc(NC(=O)Nc4cccc(C(F)(F)F)c4)cc3)c12,52.8%
2,CCn1c(-c2nonc2N)nc2c(C#CC(C)(C)O)nc(OC[C@@H](N)c3ccccc3)cc21,2.87%
3,Cc1ccc(NC(=O)c2ccnc(N3CCCC3)c2)cc1-c1ccc(C(=O)NCC2CC2)cc1,-2.64%
4,CCn1c(-c2nonc2N)nc2cncc(C(=O)N3CC[C@H](N)C3)c21,2.95%
5,Cn1cc(C=C2C(=O)Nc3cccnc32)c2ccccc21,9.9%
6,CN(C)c1cc2c(Nc3ccc4nc(Cc5ccccc5)[nH]c4c3)ncnc2cn1,21%
7,O=C1NC(=O)C(c2ccccc2Cl)=C1Nc1cccc(O)c1,2.57%
8,CC(=O)Nc1cccc(C#Cc2cncnc2Nc2ccc(OCc3cccc(F)c3)c(Cl)c2)n1,13.1%
9,COc1ccccc1Nc1ncc(-c2ccccc2)o1,13.8%
10,CCn1c(-c2nonc2N)nc2c(N3CCCC3)nccc21,-3.3%
11,COc1ccc(-c2coc3ncnc(N)c23)cc1,-4.86%
12,O=C1NC(=O)C(c2cccc(Cl)c2)=C1Nc1ccc(O)c(Cl)c1,8.8%
13,CS(=O)(=O)CCNCc1nc(-c2ccc3ncnc(Nc4ccc(F)c(Cl)c4)c3c2)cs1,27.1%
14,COc1cc2c(cc1Nc1nc(N3CCc4ccccc43)c3cc[nH]c3n1)N(C(=O)CN(C)C)CC2,12%
15,O=C1Nc2ccc(C(=O)c3ccco3)cc2C1=Cc1cc(Cl)c(O)c(Cl)c1,85.3%
16,CCCN1CCC=C(c2ccc(Nc3nc(Nc4ccccc4C(N)=O)c4cc[nH]c4n3)c(C)c2)C1,70.1%
17,COc1cccc(-n2ncc3c(N/N=C/c4cccc(F)c4)ncnc32)c1,2.44%
